# WRN helicase inh: qHTS for Inhibitors of WRN Helicase. Bifunctional 3'-5' exonuclease/ATP-dependent helicase WRN (Homo sapiens), Q14191. WRN helicase unwinding, fluorescent forked duplex, kinetic. Potency, µM (highest dose often 114 µM), usual class: inhibitors. actives 0.46% (n = 360,000). AID 651768, 2012; note: nearly all actives have a fitted effect of over 55% in size
#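 Kinetic fluorescence helicase assay: unwinding of a quenched forked DNA duplex (100 nM final) with 2 mM ATP final raises red fluorescence (525/598 nm). Compounds sat 15 min at room temperature with 20 nM WRN beforehand.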
# GRP78 ERSR act: qHTS for Inducers of the Endoplasmic Reticulum Stress Response (ERSR) in Human Glioma: qHTS; U87-MG GRP78 promoter luciferase reporter, 16 h; Potency, µM, actives largely listed as activators; actives 0.02% (n = 420,000); note: series mostly up to about 76 µM; nearly all actives have a fitted effect of over 35% in size
#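 Stably transfected U87-MG human glioma cells carrying a GRP78-based luminescent sensor were seeded at 1000 cells/well, pin-dosed with compounds and incubated 16 h. Luciferase reagent was then added, and end-point luminescence was read after 10 min at room temperature.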
# PI5P4Ka inh: qHTS for Inhibitors of phosphatidylinositol 5-phosphate 4-kinase (PI5P4K) | PI5P4Kalpha enzyme, ADP-Glo luminescence, 60 min; active compounds read low | max response, % | actives 1.2% (n = 330,000); active = max response of -50% or lower; inconclusive = between -30% and -50%; inactive = -30% or higher; note: value at the top dose of about 77 µM
#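 Luminescence from ADP-Glo served as readout of PI5P4Kalpha activity in a qHTS format. Reaction: enzyme, substrate, compound, ATP at 5 microM final, 60 min at RT.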
# Pin1 inh: qHTS Assay to Find Inhibitors of Pin1; Peptidyl-prolyl cis-trans isomerase NIMA-interacting 1 (Homo sapiens), Q13526; Pin1 FP peptide displacement, HiFluor488, 10 min; Potency, µM (highest dose often 115 µM), actives largely listed as inhibitors; actives 0.009% (n = 390,000); AID 504891, 2011; active = well fitted inhibition curve with a large enough effect in the polarisation, with a control signal flat, not every such curve was filed as active; inconclusive = small, poorly fitted or top-dose-only effect, or effect the other way, or a change in a side signal; inactive = no such curve, though single readings can be large or run the other way; the % refers to the polarisation
# Tb PGK inh: qHTS Assay to Find Inhibitors of Phosphoglycerate Kinase. PGK/GAPDH coupled, Kinase-Glo luminescence, 60 min. Phosphoglycerate kinase, glycosomal (Trypanosoma brucei brucei), P07378. AID 602233, 2012. actives 0.043% (n = 380,000). Potency, µM (series often up to 57.5 µM), hits mostly inhibitors; note: nearly all actives have a fitted effect of over 60% in size
# Target sequence (P07378 whole entry, looked up): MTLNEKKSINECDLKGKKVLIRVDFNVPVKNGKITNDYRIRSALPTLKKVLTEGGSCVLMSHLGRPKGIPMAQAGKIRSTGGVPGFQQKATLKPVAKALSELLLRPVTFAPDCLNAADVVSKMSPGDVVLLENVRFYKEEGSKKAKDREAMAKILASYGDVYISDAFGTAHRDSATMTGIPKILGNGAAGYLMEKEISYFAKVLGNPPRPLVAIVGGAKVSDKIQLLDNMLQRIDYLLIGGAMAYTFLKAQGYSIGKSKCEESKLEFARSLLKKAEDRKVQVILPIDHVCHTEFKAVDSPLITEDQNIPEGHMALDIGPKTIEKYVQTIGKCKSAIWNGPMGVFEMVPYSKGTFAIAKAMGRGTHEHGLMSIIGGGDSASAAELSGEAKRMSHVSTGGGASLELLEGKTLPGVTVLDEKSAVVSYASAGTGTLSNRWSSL
#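 Recombinant glycosomal PGK reaction used 1,3-bisphosphoglycerate generated in-well by GAPDH (100nM final) in 100mM TEA pH 7.6, 5mM MgCl2, 0.01% Tween-20. After 60 minutes at room temperature, ATP was read by Kinase-Glo Plus luminescence end-point.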
# FEN1 inhibitor: qHTS Assay for the Inhibitors of Human Flap endonuclease 1 (FEN1). P39748. Recombinant FEN1 flap cleavage, fluorescence, 15 min. Potency, µM (series often up to 114 µM), usual class: inhibitors. actives 0.35% (n = 390,000). AID 588795, 2011; note: nearly all actives have a fitted effect of over 65% in size
#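 Nuclease activity of 10 nM FEN1 was measured after 15 min of room-temperature exposure to titrated compounds, by adding 50 nM flap substrate and reading plates at 0 and 15 min.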
# A number is an active result; . = inactive; ? = inconclusive; / = no result shown. Only some compounds are listed: those with a hit (about 1.3% of all), similar ones and a draw of the others. Unless noted, calls come from the whole dose curve; as a rule, active = well fitted curve in the direction sought with a large enough effect; inconclusive = small, poorly fitted or top-dose-only effect, or another doubt; inactive = no such curve, though single readings can be large; an effect the other way counts as inactive or inconclusive.
SMILES,WRN helicase inh,GRP78 ERSR act,PI5P4Ka inh,Pin1 inh,Tb PGK inh,FEN1 inhibitor
COCCNC(=O)Cn1cc(/C=C2\C(=O)NC(=O)N(c3ccccc3F)C2=O)c2ccccc21,.,.,.,.,.,.
CCN(CC)c1ccc(/C=C2/C(=O)NC(=O)N(Cc3ccco3)C2=O)cc1,56µM,.,-73,?,.,?
O=C(N/N=C/c1c(O)n(Cc2ccccc2)c(=O)[nH]c1=O)c1ccccc1O,?,.,-70,.,.,?
O=[N+]([O-])/C=C/c1c(Cl)cccc1Cl,32µM,.,.,.,.,.
CN(C)c1ccc(/C=C2/C(=O)NC(=O)N(Cc3ccco3)C2=O)cc1,50µM,.,-58,.,.,.
CCC(=O)O[C@@](Cc1ccccc1)(c1ccccc1)[C@H](C)CN(C)C,/,.,/,/,/,/
Cc1ccc(C(c2sc3nc(C)nn3c2O)N2CCOCC2)cc1 (configuration not stated),.,.,.,.,.,?
CCCCC(C#N)(Cn1cncn1)c1ccc(Cl)cc1 (configuration not stated),/,.,/,/,/,/
Cc1ccc(-c2nc(N3CCOCC3)s[n+]2-c2ccccc2)cc1,?,.,-69,.,.,.
O=C1NC(=O)N(c2ccccc2)C(=O)/C1=C/c1ccoc1,?,.,?,?,.,?
COc1ccccc1N1C(=O)NC(=O)/C(=C/c2ccc3c4c(cccc24)CC3)C1=O,?,.,-58,?,.,.
CCN(CC)C(=O)[C@@H]1C=C2c3cccc4[nH]cc(c34)C[C@H]2N(C)C1,/,.,/,/,/,/
COc1ccccc1C=C1C(=O)NC(=S)NC1=O,?,.,-86,.,.,.
O=C(N/N=C/c1c(O)n(CCc2ccccc2)c(=O)[nH]c1=O)c1ccccc1O,.,.,-75,.,.,.
O=C1C(Cl)=CC(=Nc2ccc(O)cc2)C=C1Cl,.,.,-98,.,.,?
NC(N)=Nc1ccc2[nH]c3c(c2c1)C[C@@]1(O)[C@H]2Cc4ccc(O)c5c4[C@@]1(CCN2CC1CC1)[C@H]3O5,?,.,?,?,.,50µM
O=C1NC(=O)N(c2ccc3c(c2)OCO3)C(=O)/C1=C/c1ccc(N2CCCCC2)o1,.,.,.,?,.,.
CCN1C(=O)/C(=C/c2ccc(N(CC)CC)cc2OC)C(=O)NC1=S,.,.,?,?,.,.
O=c1nc(/C=C/c2ccc(Cl)cc2Cl)cc(C(F)(F)F)[nH]1,50µM,?,.,.,.,.
O=C1NC(=O)N(CCC2=CCCCC2)C(=O)/C1=C\c1cccs1,?,.,?,.,.,?
Cc1occc1C(=O)Nc1ccccc1,/,.,/,/,/,/
O=C(N/N=C/c1c(O)n(Cc2ccc(F)cc2)c(=O)[nH]c1=O)c1ccccc1O,.,.,-63,.,.,.
COc1ccc(C=C2C(=O)NC(=S)NC2=O)cc1OC,45µM,.,-50,.,.,.
CC12CCC(=O)CC1CCC1C2CCC2(C)C1CCC2(C)O (configuration not stated),/,.,/,/,/,/
Cc1cc(C)cc(OCCOc2cccc(C=C3C(=O)NC(=O)NC3=O)c2)c1,.,.,-51,.,.,?
C[C@@H]1[C@H](O)[C@@H](C)C=CC=CCCC=CC=CC=CC=C[C@H](O[C@H]2O[C@@H](C)[C@H](O)[C@@H](N)[C@@H]2O)CC2O[C@](O)(C[C@@H](O)[C@H](O)CC[C@@H](O)C[C@@H](O)C[C@@H](O)CC(=O)O[C@H]1C)C[C@H](O)[C@H]2C(=O)O,/,.,/,/,/,/
CC(C)c1ccc(N2C(=O)NC(=O)/C(=C\c3cnc(-c4ccccc4)nc3)C2=O)cc1,?,.,?,?,.,.

# Assay outcomes (PubChem BioAssay)
